In all, about 5,500 compounds went through this assay and about 2,000 (36%) were called active. Not shown: some 18% with an inconclusive outcome. No stated cut-off is given here; in the data, active means normalized growth mostly below about 0.91 (no sharp cut-off); inconclusive means no clear call, values can overlap the other calls; inactive means mostly above about 0.92. The list shows a part of the results.
Assay: chemical genetic growth profiling, strain panel (AID 1159580);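 further: tested at 20 µM; growth read once vehicle control cultures reached saturation at 30 °C; 1 = growth at the plate median or of vehicle wells; lower values mean less growth of the strain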
Settings: growth OD

Measured: normalized growth

C[C@@H]1CC2C3C[C@H](F)C4=CC(=O)C=C[C@]4(C)[C@@]3(F)[C@@H](O)C[C@]2(C)[C@@]1(O)C(=O)COC(=O)C(C)(C)C (some centres not stated)
inactive: S. cerevisiae deletion strains, locus YJR075W, strain HOC1, active compounds read low 0.997 | S. cerevisiae deletion strains, locus YKL009W, strain mrt4, active compounds read low 0.982 | S. cerevisiae deletion strains, locus YKL068W, active compounds read low 1.01 | S. cerevisiae deletion strains, locus YKL085W, strain MDH1 (second series), active compounds read low 1 | S. cerevisiae deletion strains, locus YKL085W, strain MDH1, active compounds read low 1 | S. cerevisiae deletion strains, locus YKL160W, strain elf1, active compounds read low 0.978 | S. cerevisiae deletion strains, locus YKL190W, strain CNB1, active compounds read low 0.997 | S. cerevisiae deletion strains, locus YKR001C, strain vps1, active compounds read low 0.988 | S. cerevisiae deletion strains, locus YKR026C, strain gcn3, active compounds read low 0.997 | S. cerevisiae deletion strains, locus YKR091W, strain srl3, active compounds read low 0.996 | S. cerevisiae deletion strains, locus YLL001W, strain dnm1, active compounds read low 0.987 | S. cerevisiae deletion strains, locus YLL026W, active compounds read low 0.984 | S. cerevisiae deletion strains, locus YLL041C, strain sdh2, active compounds read low 1.01 | S. cerevisiae deletion strains, locus YLR027C, strain aat2, active compounds read low 0.987 | S. cerevisiae deletion strains, locus YLR039C, strain RIC1, active compounds read low 1.02 | S. cerevisiae deletion strains, locus YLR058C, strain SHM2, active compounds read low 1.01 | S. cerevisiae deletion strains, locus YLR102C, strain apc9, active compounds read low 1.01 | S. cerevisiae deletion strains, locus YLR113W, strain HOG1, active compounds read low 0.969 | S. cerevisiae deletion strains, locus YLR221C, strain rsa3, active compounds read low 0.99 | S. cerevisiae deletion strains, locus YLR258W, strain gsy2, active compounds read low 0.995 | S. cerevisiae deletion strains, locus YLR262C, strain YPT6 (second series), active compounds read low 0.98 | S. cerevisiae deletion strains, locus YLR262C, strain YPT6, active compounds read low 0.977 | S. cerevisiae deletion strains, locus YLR268W, strain sec22, active compounds read low 0.984 | S. cerevisiae deletion strains, locus YLR320W, strain mms22, active compounds read low 0.975 | S. cerevisiae deletion strains, locus YLR330W, strain CHS5, active compounds read low 1.01 | S. cerevisiae deletion strains, locus YLR342W, strain FKS1 (second series), active compounds read low 1.03 | S. cerevisiae deletion strains, locus YLR342W, strain FKS1, active compounds read low 0.978 | S. cerevisiae deletion strains, locus YLR357W, strain rsc2, active compounds read low 0.979 | S. cerevisiae deletion strains, locus YLR370C, strain arc18, active compounds read low 0.987 | S. cerevisiae deletion strains, locus YLR371W, strain rom2, active compounds read low 1.01 | S. cerevisiae deletion strains, locus YLR384C, strain iki3, active compounds read low 0.987 | S. cerevisiae deletion strains, locus YLR418C, strain cdc73, active compounds read low 1.03 | S. cerevisiae deletion strains, locus YML016C, strain PPZ1, active compounds read low 1 | S. cerevisiae deletion strains, locus YML032C, strain rad52, active compounds read low 1 | S. cerevisiae deletion strains, locus YML120C, strain ndi1, active compounds read low 0.999 | S. cerevisiae deletion strains, locus YML124C, strain tub3, active compounds read low 1 | S. cerevisiae deletion strains, locus YMR058W, strain fet3, active compounds read low 1.01 | S. cerevisiae deletion strains, locus YMR078C, strain ctf18, active compounds read low 1.01 | S. cerevisiae deletion strains, locus YMR125W, strain sto1, active compounds read low 1.01 | S. cerevisiae deletion strains, locus YMR129W, active compounds read low 0.988 | S. cerevisiae deletion strains, locus YMR205C, strain PFK2, active compounds read low 0.977 | S. cerevisiae deletion strains, locus YMR223W, strain ubp8, active compounds read low 1.04 | S. cerevisiae deletion strains, locus YMR231W, strain pep5, active compounds read low 0.998 | S. cerevisiae deletion strains, locus YMR263W, strain SAP30, active compounds read low 1.01 | S. cerevisiae deletion strains, locus YMR307W, strain GAS1, active compounds read low 0.95 | S. cerevisiae deletion strains, locus YNL067W, strain RPL9B, active compounds read low 0.998 | S. cerevisiae deletion strains, locus YNL071W, strain lat1, active compounds read low 1 | S. cerevisiae deletion strains, locus YNL183C, strain NPR1, active compounds read low 0.962 | S. cerevisiae deletion strains, locus YNL209W, strain ssb2, active compounds read low 0.996 | S. cerevisiae deletion strains, locus YNL233W, strain BNI4, active compounds read low 1.01 | S. cerevisiae deletion strains, locus YNL248C, strain rpa49, active compounds read low 1.01 | S. cerevisiae deletion strains, locus YNL250W, strain rad50, active compounds read low 1.02 | S. cerevisiae deletion strains, locus YNL271C, strain bni1, active compounds read low 1.01 | S. cerevisiae deletion strains, locus YNL298W, strain CLA4, active compounds read low 0.998 | S. cerevisiae deletion strains, locus YNL307C, strain MCK1, active compounds read low 1.02 | S. cerevisiae deletion strains, locus YNL322C, strain KRE1 (second series), active compounds read low 1 | S. cerevisiae deletion strains, locus YNR049C, strain mso1, active compounds read low 0.998 | S. cerevisiae deletion strains, locus YNR052C, strain pop2, active compounds read low 0.998 | S. cerevisiae deletion strains, locus YOL012C, strain htz1 1.17 | S. cerevisiae deletion strains, locus YOL147C, strain pex11, active compounds read low 1.01 | S. cerevisiae deletion strains, locus YOR001W, strain rrp6, active compounds read low 0.98 | S. cerevisiae deletion strains, locus YOR061W, strain CKA2, active compounds read low 1 | S. cerevisiae deletion strains, locus YOR069W, strain VPS5, active compounds read low 1.01 | S. cerevisiae deletion strains, locus YOR070C, strain gyp1, active compounds read low 0.999 | S. cerevisiae deletion strains, locus YOR080W, strain dia2, active compounds read low 0.979 | S. cerevisiae deletion strains, locus YOR083W, strain WHI5, active compounds read low 0.982 | S. cerevisiae deletion strains, locus YOR106W, strain vam3, active compounds read low 0.987 | S. cerevisiae deletion strains, locus YOR136W, strain idh2, active compounds read low 1.01 | S. cerevisiae deletion strains, locus YOR144C, strain elg1, active compounds read low 1 | S. cerevisiae deletion strains, locus YOR184W, strain ser1, active compounds read low 1.04 | S. cerevisiae deletion strains, locus YOR231W, strain MKK1, active compounds read low 0.976 | S. cerevisiae deletion strains, locus YOR265W, strain rbl2, active compounds read low 0.99 | S. cerevisiae deletion strains, locus YOR270C, strain vph1, active compounds read low 1.01 | S. cerevisiae deletion strains, locus YOR290C, strain snf2, active compounds read low 0.997 | S. cerevisiae deletion strains, locus YOR316C, strain cot1, active compounds read low 1.01 | S. cerevisiae deletion strains, locus YPL051W, strain arl3, active compounds read low 0.978 | S. cerevisiae deletion strains, locus YPL055C, strain LGE1, active compounds read low 0.999 | S. cerevisiae deletion strains, locus YPL078C, strain atp4, active compounds read low 0.974 | S. cerevisiae deletion strains, locus YPL106C, strain sse1, active compounds read low 0.946 | S. cerevisiae deletion strains, locus YPL240C, strain hsp82, active compounds read low 1 | S. cerevisiae deletion strains, locus YPL256C, strain CLN2, active compounds read low 0.992 | S. cerevisiae deletion strains, locus YPR119W, strain clb2, active compounds read low 1.01 | S. cerevisiae deletion strains, locus YPR141C, strain kar3, active compounds read low 1 | S. cerevisiae deletion strains, locus YPR163C, strain tif3, active compounds read low 1 | S. cerevisiae deletion strains, locus YPR167C, strain met16, active compounds read low 1.01 | S. cerevisiae deletion strains, strain wtn01, active compounds read low 1 | S. cerevisiae strains, strain wild type, active compounds read low 0.995

— PubChem BioAssay AID1159580 (chemical genetic matrix, 2015)
